In PubChem BioAssay (NCATS) one finds activity, negative = inhibition and Potency data, which are given here for 13 molecules.

The structures appear in SMILES notation. Inconclusive results are not listed. Unmarked numbers belong to inactive results. Calls of active or inactive are those of the source. Calls come from the whole dose curve; as a rule, active = well fitted inhibition curve with a large enough effect; inconclusive = small, poorly fitted or top-dose-only effect; inactive = flat fitted curve, though single readings scatter.

Assay [1] in a line: qHTS profiling for inhibitors of Plasmodium falciparum proliferation (AID 504749).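 For activity, negative = inhibition: 0% = DMSO vehicle and full inhibition = artemisinin control.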 Note: nearly all actives have a fitted effect of over 60% in size. The conditions noted are these: P. falciparum in erythrocytes, SYBR Green DNA, 72 h. The method, boiled down:
(§1)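 Each compound contacts P. falciparum-infected red blood cells for 72 h at 37 C; lysis buffer (Tris, EDTA, saponin, Triton X, SYBR Green I) is added and fluorescence measured next morning; values normalized to controls.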
(Quantitative high-throughput screening tests each substance at several concentrations.)

Assay [2] relates to 3D7. Described as above. The conditions noted are these: P. falciparum in erythrocytes, SYBR Green DNA, 72 h; series mostly up to 28.7 µM. The method, boiled down: as §1
In assay [3] the test system is 7G8. Described as above. The conditions noted are these: P. falciparum in erythrocytes, SYBR Green DNA, 72 h; series mostly up to 28.7 µM. The method, boiled down: as §1
Assay [4] has as its system AA1029. Described as above. The conditions noted are these: P. falciparum in erythrocytes, SYBR Green DNA, 72 h; series mostly up to 28.7 µM. Put shortly: as §1
Assay [5] has as its system AS120. Described as above. The conditions noted are these: P. falciparum in erythrocytes, SYBR Green DNA, 72 h; series mostly up to 28.7 µM. Put shortly:
as §1

Assay [6] has as its system ATS189. The assay is described as above. The conditions noted are these: P. falciparum in erythrocytes, SYBR Green DNA, 72 h; series mostly up to 28.7 µM. The method, boiled down:
as §1

Assay [7] deals with ATS95. Described as above. The conditions noted are these: P. falciparum in erythrocytes, SYBR Green DNA, 72 h; series mostly up to 28.7 µM. Put shortly: as §1
Assay [8] has as its system C2A. The assay is described as above. The conditions noted are these: P. falciparum in erythrocytes, SYBR Green DNA, 72 h; series mostly up to 28.7 µM. The method, boiled down: as §1
Assay [9] relates to CP185. Described as above. The conditions noted are these: P. falciparum in erythrocytes, SYBR Green DNA, 72 h; series mostly up to 28.7 µM. The method, boiled down: as §1
Assay [10] relates to CP191. Described as above. The conditions noted are these: P. falciparum in erythrocytes, SYBR Green DNA, 72 h; series mostly up to 28.7 µM. The method, boiled down:
as §1

In assay [11] the test system is CP192. The assay is described as above. The conditions noted are these: P. falciparum in erythrocytes, SYBR Green DNA, 72 h; series mostly up to 28.7 µM. Put shortly:
as §1

Assay [12] has as its system CP194. The assay is described as above. The conditions noted are these: P. falciparum in erythrocytes, SYBR Green DNA, 72 h; series mostly up to 28.7 µM. Put shortly:
as §1

Assay [13] concerns CP201. The description is as above. The conditions noted are these: P. falciparum in erythrocytes, SYBR Green DNA, 72 h; series mostly up to 28.7 µM. Put shortly:
as §1

The test system of assay [14] is CP203. The assay is described as above. The conditions noted are these: P. falciparum in erythrocytes, SYBR Green DNA, 72 h; series mostly up to 28.7 µM. The method, boiled down:
as §1

Assay [15] has as its system CP211. Described as above. The conditions noted are these: P. falciparum in erythrocytes, SYBR Green DNA, 72 h; series mostly up to 28.7 µM. The method, boiled down: as §1
For assay [16], the system named is CP217. Described as above. The conditions noted are these: P. falciparum in erythrocytes, SYBR Green DNA, 72 h; series mostly up to 28.7 µM. The method, boiled down:
as §1

The test system of assay [17] is CP237. The assay is described as above. The conditions noted are these: P. falciparum in erythrocytes, SYBR Green DNA, 72 h; series mostly up to 28.7 µM. The method, boiled down:
as §1

In assay [18] the test system is CP215. Described as above. The conditions noted are these: P. falciparum in erythrocytes, SYBR Green DNA, 72 h; series mostly up to 28.7 µM. Put shortly: as §1
The mark [19] stands for this setting: at 12.8 µM (top of the series), parasite line A.
The mark [20] stands for this setting: at 12.8 µM (top of the series), parasite line B.
The mark [21] stands for this setting: at 28.7 µM (top of the series), parasite line B.
Setting [22] is: at 28.7 µM (top of the series), parasite line A.
Potency is the fitted concentration of half-maximal effect.

In the case of `C#CCN(C)Cc1ccccc1`, the activity, negative = inhibition in assay [1] (setting [19]) is 7.21%; in assay [1] (setting [20]), -0.897%. The Potency entry in assay [2], in assay [3], in assay [4], in assay [5], in assay [6] and in assay [7] was “inactive” each time. Further, the Potency result in [8], in assay [9], in [10], in assay [11], in [12] and in assay [13] was “inactive” throughout. Further, the Potency result in [14], in [15], in assay [16] and in assay [17] was “inactive” in each case.
Regarding `NS(=O)(=O)c1cc2c(cc1Cl)NC(CSCc1ccccc1)=NS2(=O)=O`, the activity, negative = inhibition in assay [1] (setting [19]) is 2.74%; in assay [1] (setting [20]) it was 12.8%. For the same molecule, the Potency result in assay [2], in assay [3], in [4], in [5], in [6] and in assay [7] was “inactive” in each case. Further, the Potency result in assay [8], in assay [9], in assay [10], in assay [11], in assay [12] and in assay [13] was “inactive” in each case. For the same molecule, the Potency result in assay [14], in assay [15], in [18], in assay [16] and in [17] was “inactive” in each case.
Turning to `CC(C)(C)NCC(O)COc1ccc(NC(=O)NC2CCCCC2)cc1` (stereo not given), in [1] (setting [21]), the activity, negative = inhibition is 2.44%. The Potency result in assay [2], in assay [4], in [5], in assay [6], in [7] and in [8] was “inactive” throughout. Moreover, the Potency entry in [9], in [10], in assay [11], in [12], in assay [13] and in [14] was “inactive” each time. The Potency result in [15], in assay [18], in [16] and in assay [17] was “inactive” throughout.
As for `CN(C)CCCN1c2ccccc2Sc2ccc(Cl)cc21`, the Potency in assay [3] is 10 µM (active); in assay [7] it was 11.2 µM (active); in assay [18] it was 15.1 µM (active). Also, the Potency result in [13] was “inactive”.
Regarding `COCCOC(=O)C1=C(C)NC(C)=C(C(=O)OC/C=C/c2ccccc2)C1c1cccc([N+](=O)[O-])c1` (stereo not given), the Potency in assay [2] was 12.6 µM (active); in [3] it was 7.94 µM (active); in assay [4] it was 8.91 µM (active); in assay [5], 11.2 µM (active).
For `CCCc1c(OCCCCc2nn[nH]n2)ccc(C(C)=O)c1O`, the activity, negative = inhibition in assay [1] (setting [21]) was -24.5%. Further, the Potency result in assay [2], in assay [4], in assay [5], in assay [7], in assay [8] and in assay [9] was “inactive” throughout. Further, the Potency entry in assay [11], in assay [12], in assay [13], in assay [14], in [15] and in assay [18] was “inactive” throughout. In addition, the Potency result in assay [16] and in assay [17] was “inactive” each time. Besides, in assay [3], the Potency is 12.6 µM (active).
On to `CC(C)(C)C(=O)C(Oc1ccc(Cl)cc1)n1ccnc1` (stereo not given), for which the Potency in assay [2] was 10 µM (active); in [3], 7.94 µM (active); in assay [5], 10 µM (active); in assay [6], 8.91 µM (active); in assay [14], 13.5 µM (active); in assay [16], 10 µM (active). Besides, the Potency in assay [17] was 7.08 µM (active). For the same molecule, the Potency result in assay [9] is “inactive”.
For the molecule `O=S(=O)(O)c1cc(I)c(O)c2ncccc12`, the activity, negative = inhibition was 12% in assay [1] (setting [22]) and -2.06% in [1] (setting [21]). The Potency entry in assay [2], in assay [4], in [5], in [6], in assay [7] and in assay [8] was “inactive” throughout. The Potency entry in [9], in [10], in assay [11], in [12], in [13] and in assay [14] was “inactive” throughout. Further, the Potency entry in [15], in assay [18], in assay [16] and in assay [17] was “inactive” each time.
Regarding `CN(C)CCN(Cc1ccccc1)c1ccccn1`, the activity, negative = inhibition in assay [1] (setting [22]) was -2.14%; in assay [1] (setting [21]), 9.22%. Also, the Potency entry in assay [2], in assay [3], in [8], in assay [9], in assay [10] and in [11] was “inactive” each time. In addition, the Potency entry in assay [12], in [13], in assay [15], in assay [18] and in [16] was “inactive” throughout. In assay [17], the Potency was 5.01 µM (active).
Consider `C[C@]12C[C@H](O)[C@H]3[C@@H](CCC4=CC(=O)CC[C@@]43C)[C@@H]1CC[C@@H]2C(=O)CO`, for which the Potency entry in [2], in [3], in [11], in assay [12], in assay [13] and in [14] was “inactive” each time. The Potency entry in assay [15], in assay [18] and in assay [17] was “inactive” in each case.
Take `CCOc1nc2cccc(C(=O)O)c2n1Cc1ccc(-c2ccccc2-c2nn[nH]n2)cc1`: the activity, negative = inhibition in assay [1] (setting [22]) is -6.01%; in [1] (setting [21]), -13.6%. Also, the Potency entry in assay [2], in [6], in assay [9], in assay [10], in [11] and in assay [13] was “inactive” each time. Further, the Potency result in assay [15] and in assay [17] was “inactive” throughout. For the same molecule, the Potency in assay [3] is 8.91 µM (active).
For `c1ccc(CN(CC2=NCCN2)c2ccccc2)cc1`, the results for the activity, negative = inhibition in assay [1] (setting [22]) and in assay [1] (setting [21]) were -1.61% and -1.95%, respectively. The Potency result in assay [2], in assay [10], in assay [11], in [13], in [15] and in assay [16] was “inactive” throughout. In assay [3], the Potency was 4.47 µM (active).
`CSc1ccc2c(c1)C(N1CCN(C)CC1)Cc1ccccc1S2` (stereo not given): the Potency in assay [3] was 10 µM (active). The Potency result in assay [11] and in assay [13] was “inactive” each time.
